From article PMC5540273 (PLoS ONE, 2017)

How the values were obtained:
Settings in all cases: concentration: 1 μM, replicates: in singlicate; n = 1
[1] = test system: HIPK3
[2] = test system: HIPK4
[3] = test system: HPK1
[4] = test system: HUNK
[5] = test system: ICK
[6] = test system: IGF1R
[7] = test system: T1, IKK-alpha
T1 construct: gene CHUK

[8] = test system: T2, IKK-beta
T2 construct: gene IKBKB

[9] = test system: T3, IKK-epsilon
T3 construct: gene IKBKE

[10] = test system: INSRR
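Note: KINOMEscan kinase panel screen.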

Compound	%Inh [1]	%Inh [2]	%Inh [3]	%Inh [4]	%Inh [5]	%Inh [6]	%Inh [7]	%Inh [8]	%Inh [9]	%Inh [10]
CCc1nc(-c2cccc(C)c2)c(-c2ccncc2)s1	0%	0%	8%	0%	0%	0%	0%	0%	0%	0%
CCC(=O)c1c(-c2ccccc2)c2cc(Cl)ccc2c(=O)n1Cc1cc(S(C)(=O)=O)n(CC(N)=O)n1	0%	0%	0%	0%	0%	0%	0%	0%	0%	0%
COc1cc2ncn(-c3cc(OCc4ccncc4Br)c(C(N)=O)s3)c2cc1OC [GW854278]	15%	32%	0%	0%	5%	0%	6%	3%	0%	7%
COC(=O)c1c(-c2ccccc2)c2cc(Br)ccc2c(=O)n1Cc1ccc(NC(=O)CCC(=O)O)cc1	0%	0%	0%	0%	14%	0%	0%	0%	0%	13%
COc1cc(Nc2nccc(N3CCC(NC(=O)C(C)c4ccc(Cl)cc4)C3)n2)cc(OC)c1OC (stereo not shown) [GSK1379757]	0%	0%	37%	16%	0%	13%	0%	0%	23%	0%
Nc1n[nH]c2ncc(-c3ccccc3)cc12 [SB-517081]	12%	0%	44%	13%	0%	18%	27%	65%	13%	0%
COc1cc2nccc(Nc3ccc(OCc4ccc(NC(C)=O)cc4)cc3)c2cc1OC.Cl [GW440135]	0%	0%	36%	21%	0%	0%	10%	0%	3%	8%
O=c1cc(N2CCOCC2)nc2n(Cc3ccc(F)c(Cl)c3)ccn12 [GSK2297099]	23%	0%	25%	0%	16%	0%	3%	17%	0%	0%
COc1cc2ncn(-c3cc(OCCCc4ccccc4)c(C(N)=O)s3)c2cc1OC [GSK205189]	0%	60%	28%	0%	0%	13%	0%	0%	14%	3%
CCC(=O)c1c(-c2ccccc2)c2cc(Cl)ccc2c(=O)n1Cc1cc(C(=O)NC2CC2)n(C)n1	2%	1%	0%	0%	4%	0%	5%	10%	0%	0%
CCC(=O)c1c(-c2ccccc2)c2cc(Cl)ccc2c(=O)n1Cc1cc(S(C)(=O)=O)n(CCC(C)(C)O)n1	0%	3%	17%	0%	0%	4%	0%	3%	30%	10%
COc1cccc(C2=C(N(C)c3ccccc3)C(=O)NC2=O)c1 [SB-334865]	25%	0%	53%	9%	0%	12%	0%	14%	3%	0%
Cc1nnc(-c2ccc(C)c(-c3ccc(C(=O)O)cc3)c2)o1 [GW608005]	7%	0%	7%	0%	0%	0%	30%	25%	1%	10%
CCn1c(-c2ccoc2)nc2cnccc21 [SB-733887]	20%	0%	35%	0%	14%	0%	30%	29%	60%	0%
CCCNC(=O)Nc1ccc(Oc2ncnc3ccn(C)c23)cc1	14%	19%	0%	0%	17%	0%	1%	0%	0%	0%
CCc1ccc(-c2ccc3c(c2)-c2nn(C)cc2S(=O)(=O)N3C)cc1	0%	0%	18%	47%	0%	0%	0%	1%	0%	0%
COc1ccc(-c2coc3ccc(-c4nnc(SCc5cccc(C#N)c5)o4)cc23)cc1	20%	0%	0%	0%	17%	0%	19%	7%	0%	0%

Compound	%Inh [1]	%Inh [2]	%Inh [3]	%Inh [4]	%Inh [5]	%Inh [6]	%Inh [7]	%Inh [8]	%Inh [9]	%Inh [10]
COc1ccc(CNC(=O)NC2CCN(c3ccnc(Nc4ccc(F)cc4)n3)C2)cc1 (stereo not shown) [GSK1379706]	30%	8%	49%	0%	0%	13%	3%	0%	30%	0%
O=C(Nc1n[nH]c2cc(-c3ccccc3F)ccc12)C1CC1 [SB-733371]	3%	0%	8%	0%	32%	0%	0%	0%	0%	9%
COc1cc(OC)cc(-c2cc3cnc(N)nc3nc2NC(=O)NC(C)(C)C)c1	0%	0%	0%	0%	0%	0%	7%	9%	7%	0%
Cc1nn2c(=O)cc(N3CCOCC3)nc2n1Cc1cccc(Cl)c1Cl [GSK2342769]	38%	0%	32%	0%	2%	5%	19%	18%	5%	0%
Cl.NS(=O)(=O)c1cccc(Nc2cc(-c3ccc(F)cc3)n[nH]2)c1 [GW824645]	18%	18%	0%	58%	12%	0%	1%	9%	8%	0%
Nc1nc(N)c2nc(-c3ccccc3)[nH]c2n1 [SKF-12778]	10%	13%	57%	11%	15%	15%	4%	17%	12%	12%
FC(F)(F)c1ccc(-c2ncn(CCCN3CCOCC3)c2-c2ccncc2)cc1 [SB-217780]	7%	0%	1%	0%	64%	0%	1%	0%	8%	0%
Nc1n[nH]c2nnc(-c3ccccc3)c(-c3ccccc3)c12 [GW554060]	68%	0%	27%	5%	0%	0%	28%	0%	0%	0%
Nc1nccc2scc(-c3ccc4c(c3)CCN4C(=O)Cc3ccccc3)c12 [GSK2576924]	11%	0%	18%	0%	0%	1%	0%	0%	12%	0%
Cc1ccc(Oc2ccc(Nc3ncnc4cc[nH]c34)cc2C)cn1	24%	0%	0%	4%	33%	0%	0%	8%	50%	0%
COc1cc(Nc2ccnc3ccc(C(F)(F)F)cc23)cc(OC)c1OC [GW577382]	18%	0%	31%	30%	0%	0%	21%	3%	0%	4%
Cc1cc(Nc2nc(-c3cccc(C)n3)nc3ccccc23)ccn1 [GW872411]	0%	0%	0%	28%	0%	0%	0%	0%	0%	0%
CN(C)c1cc(-c2ccc3c(N)n[nH]c3c2)nc(N)n1 [GSK2219329]	17%	0%	26%	2%	4%	14%	0%	0%	40%	0%
COc1cc2ncn(-c3cc(OCc4ccc(S(C)(=O)=O)cc4)c(C(N)=O)s3)c2cc1OC [GW869979]	2%	26%	10%	2%	19%	6%	0%	7%	25%	0%
O=C(Nc1ccc2c(c1)OCO2)NC1CCN(c2ccnc(NCc3ccc(F)cc3)n2)CC1 [GSK1379859]	9%	0%	29%	1%	0%	0%	0%	0%	11%	0%
C[C@@H]1CC[C@H](C(=O)NC2CCCCC2)CN1c1cc(-c2ccc3c(N)n[nH]c3c2)nc(N)n1 [GSK2291363]	14%	0%	50%	0%	18%	30%	0%	0%	25%	0%
Cc1cccc(-c2cc(-c3c[nH]nc3-c3ccccn3)ccn2)c1 [GW679395]	13%	0%	32%	10%	9%	0%	4%	25%	21%	0%
